These entries were drawn from the full list.
aSyn 5UTR act: Activators via SNCA 5'UTR binding, MLPCN; AID 1814; alpha-synuclein 5'UTR reporter, activators screen; activity score, % (tested at 7.5 µM), hits read low; 300,000 compounds, 7.1% hits; in the data active = activity score below about -60%
Large screens that a line does not name were inactive.

O=C(Nc1ccc2ccccc2c1)c1cccc(F)c1	aSyn 5UTR act -117
Cc1cc(N2CCN(C)CC2)nc2ccc(NC(=S)NCCC(C)C)cc12	aSyn 5UTR act -85.8
O=C(Nc1ccc(SC(F)F)cc1)C12CCC(CC1)C2	aSyn 5UTR act -80
CN1/C(=C\C=C2/C(=O)Oc3ccccc3C2=O)C(C)(C)c2ccccc21	aSyn 5UTR act -123
N=c1oc2ccccc2cc1-c1nc(-c2ccccc2)cs1	aSyn 5UTR act -64
Nc1n[nH]c(N)c1N=Nc1cccc(C(F)(F)F)c1	aSyn 5UTR act -65
CN(C)C(=O)c1ccc(COc2ccccc2Br)o1	aSyn 5UTR act -166
CCOc1ccc(C2=Nc3ccccc3C(c3ccc(N4CCOCC4)cc3)=NN2)cc1	aSyn 5UTR act -95
Cc1ccc(NC(=O)c2cc(N(C)C)ccc2[P+](=O)O)cc1	aSyn 5UTR act -154
O=C(Nc1nnc(CC2=CCCCC2)s1)Nc1ccccc1F	aSyn 5UTR act -81
Cc1cc(C(=O)OCC(=O)Nc2c(F)cccc2F)c(C)n1-c1ccccc1	aSyn 5UTR act -103
COc1ccc(/C=C/C(=O)NC(=S)N2CCOCC2)cc1	aSyn 5UTR act -84
O=C(Nc1cccnc1)c1ccc(CN2CCc3ccccc3C2)cc1	aSyn 5UTR act -68
c1ccc(Nc2nc(-c3cccs3)cs2)nc1	aSyn 5UTR act -165
Cc1ccc2sc(-c3ccc(NC(=O)/C=C\C(=O)O)cc3)nc2c1	aSyn 5UTR act -96
COc1ccc2oc(C(=O)Nc3nc4ccccc4[nH]3)c(C)c2c1	aSyn 5UTR act -102
Cc1cc(F)ccc1NC(=O)Nc1ccc2c(c1)OCO2	aSyn 5UTR act -72
Cn1c(NC(=O)/C=C\c2ccccc2)cc(=O)n(C)c1=O	aSyn 5UTR act -136.8
CS(=O)(=O)N1CCN(c2nc3ccc(Cl)cc3s2)CC1	aSyn 5UTR act -98.9
Cc1cccc(/C=C2\Oc3cc(OS(C)(=O)=O)ccc3C2=O)c1	aSyn 5UTR act -64
CCCCCCCCCCOC(=O)Cn1c(COc2cccc(C)c2)[n+](C)c2ccccc21	none
CCOc1cc(/C=C2/NC(=S)NC2=O)ccc1OCc1ccc([N+](=O)[O-])cc1	none
O=C(Oc1ccc(-c2cnc3ccccc3n2)cc1)c1ccc(Br)o1	aSyn 5UTR act -117
COc1ccccc1Nc1ccc(Nc2ccccc2OC)nn1	aSyn 5UTR act -171
Cc1[nH]c2ccccc2c1N=Nc1ccccc1F	aSyn 5UTR act -122
Cc1ccc(OCCCN2CCOCC2)c([N+](=O)[O-])c1	aSyn 5UTR act -82
CC(/C=N/NC(=O)c1ccc(Cn2cc([N+](=O)[O-])cn2)o1)=C\c1ccccc1	aSyn 5UTR act -75
Cn1/c(=N/NC(=O)c2ccccc2Br)sc2ccccc21	aSyn 5UTR act -75
Cc1nc(Nc2ccccc2)sc1C(=O)c1ccc(F)cc1	aSyn 5UTR act -94
O=C(Nc1ccc2c(c1)OCCO2)c1ccc(Br)o1	aSyn 5UTR act -114
CN1C2CCC1/C(=C\c1ccccc1F)C(=O)/C2=C/c1ccccc1F	aSyn 5UTR act -89.4
Cc1ccc2c(CN(C)Cc3cccc(F)c3)cc(=O)oc2c1	aSyn 5UTR act -124
COC(=O)c1ccc(COc2ccccc2/C=C(\C#N)C(=O)Nc2c(C)cccc2C)cc1	aSyn 5UTR act -82
COc1ccc(OC)c(NS(=O)(=O)c2ccc(SC)cc2)c1	aSyn 5UTR act -161
Cn1ccsc1=NC(=O)c1cccc(C#N)c1	aSyn 5UTR act -86
COc1ccccc1/C=C/C(=O)N1CCC(c2ccccc2)C1 (stereo unspecified)	aSyn 5UTR act -176.5
O=C(Nc1ccc2oc(=O)ccc2c1)c1ccco1	aSyn 5UTR act -75
Cc1ccccc1C(=O)Nc1nnc(SC(C)C)s1	aSyn 5UTR act -97
CCc1ccccc1NC(=O)c1cc2ncc(Br)cn2n1	aSyn 5UTR act -79
C=CCN(CC=C)C(=O)C1CCN(Cc2ccc(OCc3ccccc3)cc2)CC1	aSyn 5UTR act -96.8
COc1ccc(-c2nc3cc([N+](=O)[O-])ccc3o2)cc1	aSyn 5UTR act -231
CCc1c(C(=O)Nc2ccc(C)c(C)c2)[nH]c(C)c1C(C)=O	aSyn 5UTR act -146
CC(=O)Oc1cc(OC(C)=O)c2c(=O)c(-c3ccc4c(c3)OCCCO4)c(C)oc2c1	aSyn 5UTR act -88.2
c1ccc(-c2csc(NC3=NCCCCC3)n2)cc1	aSyn 5UTR act -98.6
COc1ccc(NC(=O)CSc2ccc(C)cc2)cc1	aSyn 5UTR act -148.6
Cc1ccc2nc(N/N=C/c3ccco3)cc(C)c2c1	aSyn 5UTR act -186
Cc1ccc(CSc2nnc(-c3ccco3)o2)cc1	aSyn 5UTR act -153.9
Nc1ccc(-n2cc(-c3ccccc3)[nH]c2=S)cc1	aSyn 5UTR act -86
CC(C)CC(=O)N/C(N)=N/c1nc2ccccc2o1	aSyn 5UTR act -159.6
CCOc1ccc(/C=C/c2nc(C#N)c(NCCCOC)o2)cc1	aSyn 5UTR act -150
N/C(=N\OC(=O)c1ccc2c(c1)OCO2)c1ccc([N+](=O)[O-])cc1	aSyn 5UTR act -128
COc1ccc(NS(=O)(=O)c2ccc(N3CCCC3)c(NC(=S)Nc3cccc(C)c3C)c2)cc1	aSyn 5UTR act -132.5
N/C(=N\OC(=O)c1cc(Cl)ccc1Cl)c1ccccn1	aSyn 5UTR act -122
COc1ccc(/C=C/C(=O)c2ccccc2)c(OC)c1	aSyn 5UTR act -207.2
Cc1ccnc(NC(=O)COc2ccc(Cl)cc2)n1	aSyn 5UTR act -83.5
Cc1ccc(NC(=O)CCc2c(C)nn(-c3ccc(N4CCOCC4)nn3)c2C)cc1F	aSyn 5UTR act -86
O=C(NC1CC1)c1cccc(Nc2ccc(-c3ccc4c(c3)OCCO4)nn2)c1	aSyn 5UTR act -144.9
Oc1ccc(O)c(-c2cnns2)c1	aSyn 5UTR act -71
CCOCC(=O)Nc1ccc(Br)c(C)c1	aSyn 5UTR act -120
Cc1ccc(NC(=O)Nc2ncnc3nc[nH]c23)cc1	aSyn 5UTR act -106
Cc1ccc(NC(=O)c2ccc3nc(N4CCOCC4)sc3c2)c(Cl)c1	aSyn 5UTR act -68
COC(=O)c1ccc(/C=C(\C#N)c2ccccn2)cc1	aSyn 5UTR act -131.8
CCOc1ccc(/C=N/NC(=O)Cc2cccs2)cc1	aSyn 5UTR act -85
NNc1nc2ccc(Cl)cc2s1	aSyn 5UTR act -140
CCc1cc(C(=O)NNC(=S)NC2CCCCC2)cs1	aSyn 5UTR act -87
CCCC(=O)N1CCCC(c2nc(-c3cccc(OC)c3)no2)C1 (stereo unspecified)	aSyn 5UTR act -83.8
Cc1ccc(/C=N/N2C(=O)c3ccccc3NC2c2ccc(C)cc2)cc1 (stereo unspecified)	aSyn 5UTR act -84
CCOc1cc(/C=C/C(=O)Nc2ccc(C(=O)NCCN(CC)CC)cc2)ccc1OCC(C)C	none
Cc1csc(NC(=O)NCC2CCCC(CNC(=O)Nc3nc(C)cs3)C2)n1 (stereo unspecified)	aSyn 5UTR act -66
CC(CNC(=O)c1ccccc1Cl)c1ccccc1 (stereo unspecified)	aSyn 5UTR act -111
Cc1ccc(OCc2ccc(C(=O)Nc3nccs3)o2)cc1	aSyn 5UTR act -88
O=C(O)c1cccc(N/N=C/c2cn(-c3ccccc3)nc2-c2cccs2)c1	aSyn 5UTR act -68
CC(=O)c1sc(-c2ccccc2)cc1N	aSyn 5UTR act -63
N/C(=N\OCc1ccc([N+](=O)[O-])cc1)c1ccccn1	none
Cc1noc(C)c1-c1nnc(-c2ccc(C(F)(F)F)cc2)o1	aSyn 5UTR act -65.6
CCc1ccc(C(=O)N/N=C(\C)c2ccncc2)s1	aSyn 5UTR act -93
COCC(C)NC(=O)c1cc(-c2cccc(OC)c2)on1 (stereo unspecified)	aSyn 5UTR act -132.9
O=C(Nc1ncccc1Cl)c1ccc2c(c1)OCCO2	aSyn 5UTR act -118.9
CCC(=O)Nc1nc2cc(OC)ccc2s1	aSyn 5UTR act -106.8
